Source: PubChem BioAssay (several laboratories)
A selection: hits, their analogues and other compounds. The true share with any hit is near 3.6%.
NadD inh = blocks S. aureus nicotinate mononucleotide adenylyltransferase; purified NadD enzyme, colorimetric absorbance read-out; inhibition, % at 20 µM; 0.78% of 360,000 active; in the data active means inhibition above about 26%
NRP1-CendR mod = NRP-1/CendR interaction modulation. FAM-RPARPAR peptide binding to NRP-1, fluorescence polarization. inhibition, % at 25 µM. 0.85% of 360,000 active;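 active means inhibition or corrected inhibition above about 18%, plus a signal ratio from 0.5 to 1.5, limit read from the data, passing the limit was not always enough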
Target sequence (O14786 whole entry, looked up): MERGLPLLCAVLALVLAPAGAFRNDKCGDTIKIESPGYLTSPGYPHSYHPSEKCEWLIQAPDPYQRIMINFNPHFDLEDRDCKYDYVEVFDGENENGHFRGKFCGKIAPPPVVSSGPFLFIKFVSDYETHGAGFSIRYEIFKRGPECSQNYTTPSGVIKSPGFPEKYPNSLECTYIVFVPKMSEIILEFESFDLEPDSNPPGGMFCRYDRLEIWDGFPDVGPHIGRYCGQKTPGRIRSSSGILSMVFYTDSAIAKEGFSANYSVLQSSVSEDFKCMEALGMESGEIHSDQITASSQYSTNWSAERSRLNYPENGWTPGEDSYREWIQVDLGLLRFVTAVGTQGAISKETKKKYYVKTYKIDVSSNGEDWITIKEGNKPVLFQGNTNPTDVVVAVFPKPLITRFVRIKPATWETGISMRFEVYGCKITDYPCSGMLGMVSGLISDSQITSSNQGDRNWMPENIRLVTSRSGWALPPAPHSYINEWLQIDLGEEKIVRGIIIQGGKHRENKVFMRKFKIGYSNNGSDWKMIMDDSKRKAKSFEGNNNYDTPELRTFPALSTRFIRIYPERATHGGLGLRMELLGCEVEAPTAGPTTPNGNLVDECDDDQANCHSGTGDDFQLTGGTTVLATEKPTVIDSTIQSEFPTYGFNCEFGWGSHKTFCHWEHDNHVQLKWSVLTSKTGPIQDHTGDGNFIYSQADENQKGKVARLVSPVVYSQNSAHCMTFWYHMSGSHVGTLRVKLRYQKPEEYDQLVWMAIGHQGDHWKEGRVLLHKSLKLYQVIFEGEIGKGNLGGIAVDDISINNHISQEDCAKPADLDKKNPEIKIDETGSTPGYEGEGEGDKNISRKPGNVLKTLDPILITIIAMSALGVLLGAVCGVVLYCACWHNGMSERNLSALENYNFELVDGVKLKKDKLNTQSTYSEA
CRFBP-R2 block = antagonists of CRF-binding protein/CRF-R2 receptor complex; inhibition, % at 11.8 µM; HEK293 CRF-R2/CRF-BP, CRF-induced calcium fluorescence; 0.59% of 350,000 active; AID 588475;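 active means inhibition of the ligand-induced calcium signal above about 50% at the single tested concentration, limit read from the data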
FAS TE block = blocks the thioesterase domain of human fatty acid synthase; P49327; recombinant FAS-TE, OMFH fluorogenic substrate, fluorescence endpoint; inhibition, % at 15 µM; 0.67% of 360,000 active; AID 602261;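 active means compounds whose normalised, plate-corrected inhibition of enzyme fluorescence in the single-dose primary screen is 50% or more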
Myeloid diff MLP = compounds promoting myeloid differentiation. AID 624256. 1% of 360,000 active. ER-HoxA9 myeloid progenitors, lysozyme-GFP differentiation, flow cytometry. calls only at 10 µM;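 active means normalized GFP-positive differentiation at or above the plate's own cutoff, the solvent-only control mean plus 3 SD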;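 further: cells exposed to compound for four days before flow analysis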
NadD inh conf = confirmation of Staphylococcus aureus NadD inhibitors | purified S. aureus NadD, colorimetric enzyme assay | 13% of 2,000 active | inhibition, % at 20 µM | shares compounds with NadD inh | AID 624309; in the data active means inhibition mostly above about 42%, no sharp cut-off; inactive means mostly below about 42%
Hits are given with their value.

`C#CCNc1c2c(nc3nnnn13)CCCC2` gave NadD inh inactive, NRP1-CendR mod inactive, CRFBP-R2 block inactive, FAS TE block inactive and Myeloid diff MLP inactive.
`Cc1ccc(/C=c2\sc3nc(-c4ccccc4Br)nn3c2=O)o1` gave NadD inh 26, NRP1-CendR mod inactive, CRFBP-R2 block inactive, FAS TE block inactive, Myeloid diff MLP inactive and NadD inh conf inactive.
`Cc1ccc(-c2ccc(/C=N/N3C(=O)C4C5C=CC(CC5)C4C3=O)o2)c([N+](=O)[O-])c1` (stereo not given) gave NadD inh inactive, NRP1-CendR mod inactive, CRFBP-R2 block inactive, FAS TE block inactive and Myeloid diff MLP inactive.
COc1cc2nc(N(CCCN(C)C)C(=O)c3ccc(S(=O)(=O)N4CCc5ccccc54)cc3)sc2cc1OC was read as NadD inh 34, NRP1-CendR mod inactive, CRFBP-R2 block inactive, FAS TE block inactive, Myeloid diff MLP inactive and NadD inh conf inactive.
Cc1cccc(-n2c(=O)c3c4c(sc3n3c(=S)[nH]nc23)CCC4)c1 was read as NadD inh inactive, NRP1-CendR mod inactive, CRFBP-R2 block inactive, FAS TE block inactive and Myeloid diff MLP inactive.
`O=C(N/N=C/c1ccccc1Cl)c1nc2ccc([N+](=O)[O-])cc2c(=O)[nH]1` gave NadD inh 36, NRP1-CendR mod inactive, CRFBP-R2 block inactive, FAS TE block inactive, Myeloid diff MLP inactive and NadD inh conf inactive.
Screening O=C(N/N=C/c1cc(Cl)cc([N+](=O)[O-])c1O)c1cccc(S(=O)(=O)N2CCOCC2)c1 returned NadD inh inactive, NRP1-CendR mod inactive, CRFBP-R2 block inactive, FAS TE block inactive and Myeloid diff MLP inactive.
`COc1ccc2[nH]c(=O)c(CN(CC3CCCO3)S(=O)(=O)c3ccccc3)cc2c1` (stereo not given) gave NadD inh inactive, NRP1-CendR mod inactive, CRFBP-R2 block inactive, FAS TE block inactive and Myeloid diff MLP inactive.
CC(=O)Oc1ccc(C(=O)[C@H]2[C@H]3C(=O)N(c4ccc5ccccc5c4)C(=O)[C@H]3[C@@H]3C=CC=NN32)cc1 was read as NadD inh 40, NRP1-CendR mod inactive, CRFBP-R2 block inactive, FAS TE block inactive, Myeloid diff MLP inactive and NadD inh conf inactive.
Screening CCc1nc(SCC(=O)N2CCCCC2)c2c(=O)n(C)c(=O)n(C)c2n1 returned NadD inh inactive, NRP1-CendR mod inactive, CRFBP-R2 block inactive, FAS TE block inactive and Myeloid diff MLP inactive.
For Cc1ccc(N2CSC3=C(C#N)C(c4cccs4)CC(=O)N3C2)cc1 (stereo not given) the results were NadD inh 31, NRP1-CendR mod inactive, CRFBP-R2 block inactive, FAS TE block inactive, Myeloid diff MLP inactive and NadD inh conf inactive.
`CCc1cc2c(cc3c(=O)n(CC(=O)NCCCN4CCCCCC4)nc(CC)n32)s1` gave NadD inh 31.1, NRP1-CendR mod inactive, CRFBP-R2 block inactive, FAS TE block inactive, Myeloid diff MLP inactive and NadD inh conf inactive.
For CC(=O)c1ccc(N2CCN(C(=O)CCCn3c(=S)[nH]c4cc5c(cc4c3=O)OCO5)CC2)cc1 the results were NadD inh 46, NRP1-CendR mod inactive, CRFBP-R2 block inactive, FAS TE block inactive, Myeloid diff MLP inactive and NadD inh conf inactive.
`CCN(CC)S(=O)(=O)c1cccc(C(=O)Nc2ccc(S(=O)(=O)NC3=NCCCCC3)cc2)c1` gave NadD inh inactive, NRP1-CendR mod inactive, CRFBP-R2 block inactive, FAS TE block inactive and Myeloid diff MLP inactive.
For CCS(=O)(=O)c1nc(S(=O)(=O)c2ccc(C)cc2)c(N2CCCC2)s1 the results were NadD inh inactive, NRP1-CendR mod inactive, CRFBP-R2 block inactive, FAS TE block inactive and Myeloid diff MLP inactive.
`O=C(Nc1ccc(-c2nc3ccccc3o2)cc1)c1cc(-n2cnnc2)ccc1Cl` gave NadD inh inactive, NRP1-CendR mod inactive, CRFBP-R2 block inactive, FAS TE block inactive and Myeloid diff MLP inactive.
For O=S(=O)(O)c1ccc(Cl)c(Cl)c1 the results were NadD inh inactive, NRP1-CendR mod inactive, CRFBP-R2 block inactive, FAS TE block inactive and Myeloid diff MLP inactive.
O=C1CC(C2CCCO2)C(=O)N1c1ccc(Cl)c(Cl)c1 (stereo not given) was read as NadD inh inactive, NRP1-CendR mod inactive, CRFBP-R2 block inactive, FAS TE block inactive and Myeloid diff MLP inactive.
Screening Cc1ccc(-c2cc(-c3ccc(F)cc3)c(C#N)c(N)n2)o1 returned NadD inh 64.8, NRP1-CendR mod inactive, CRFBP-R2 block inactive, FAS TE block inactive, Myeloid diff MLP active and NadD inh conf inactive.
`C=CCOc1ccc(C2/C(=C(/O)c3ccc4c(c3)CC(C)O4)C(=O)C(=O)N2CCCN2CCOCC2)cc1` (stereo not given) gave NadD inh 29, NRP1-CendR mod inactive, CRFBP-R2 block inactive, FAS TE block inactive, Myeloid diff MLP inactive and NadD inh conf inactive.
`CCc1nc2c(OCc3ccc(F)c(F)c3)cccn2c1N(C)C(=O)C1CC1` gave NadD inh inactive, NRP1-CendR mod inactive, FAS TE block inactive and Myeloid diff MLP inactive.
C=C1C(=O)[C@@]23[C@H](O)C[C@@H]4C(C)(C)CC[C@H](O)[C@@]4(C)[C@@H]2CC[C@@H]1[C@H]3O was read as NadD inh inactive, NRP1-CendR mod inactive, CRFBP-R2 block inactive, FAS TE block inactive and Myeloid diff MLP inconclusive.
CCOC(=O)c1c(-c2ccc(-c3ccccc3)cc2)csc1NC(=O)C1C2CCC(O2)C1C(=O)O (stereo not given) was read as NadD inh 37.8, NRP1-CendR mod inactive, CRFBP-R2 block inactive, FAS TE block inactive, Myeloid diff MLP inactive and NadD inh conf 56.5.
Cc1cc(C)n2nc(C(=O)N/N=C/c3c4ccccc4cc4ccccc34)nc2n1 was read as NadD inh 29.1, NRP1-CendR mod inactive, CRFBP-R2 block inactive, FAS TE block inactive, Myeloid diff MLP inconclusive and NadD inh conf inactive.
`Cc1ccc(-c2cc(-c3ccc4c(c3)OCO4)c(C#N)c(N)n2)o1` gave NadD inh 39.3, NRP1-CendR mod inactive, CRFBP-R2 block inactive, FAS TE block inactive, Myeloid diff MLP inactive and NadD inh conf inactive.
For O=C(Cc1ccc([N+](=O)[O-])cc1)N1CCc2ccccc2C1 the results were NadD inh inactive, NRP1-CendR mod inactive, CRFBP-R2 block inactive, FAS TE block inactive and Myeloid diff MLP inactive.
Oc1ccc(F)c(CN2CCN(c3ncc(Cc4ccccc4)cn3)CC2)c1 was read as NRP1-CendR mod inactive and Myeloid diff MLP inactive.
CC1CCCCC12NC(=O)N(CC(=O)N1CCN(c3ncccn3)CC1)C2=O (stereo not given) was read as NadD inh inactive, NRP1-CendR mod inactive, CRFBP-R2 block inactive, FAS TE block inactive and Myeloid diff MLP inactive.
For CCCCNC(=O)C1c2ccccc2OCC(=O)N1CCc1ccccc1 (stereo not given) the results were NadD inh inactive, NRP1-CendR mod inactive, FAS TE block inactive and Myeloid diff MLP inactive.
Screening Cc1cc(C)nc(-n2nc(C)cc2NC(=O)CN2CCCC(C)C2)n1 (stereo not given) returned NadD inh inactive, NRP1-CendR mod inactive, CRFBP-R2 block inactive, FAS TE block inactive and Myeloid diff MLP inactive.
